From PubChem BioAssay
APOBEC3G inh: APOBEC3G DNA deaminase inhibitors, primary screen, biochemical, fluorescence, single-stranded DNA substrate, uHTS; inhibition, % at 20 µM; DNA dC->dU-editing enzyme APOBEC-3G (Homo sapiens), Q9HC16; recombinant A3G, ssDNA deamination FAM/TAMRA fluorescence; AID 493012, 2011; hit rate 0.28% among 330,000;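 active = inhibition of at least 40% at 20 µM, with no more than 30% in the related APOBEC3A deaminase screen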
Target sequence (Q9HC16 whole entry, looked up): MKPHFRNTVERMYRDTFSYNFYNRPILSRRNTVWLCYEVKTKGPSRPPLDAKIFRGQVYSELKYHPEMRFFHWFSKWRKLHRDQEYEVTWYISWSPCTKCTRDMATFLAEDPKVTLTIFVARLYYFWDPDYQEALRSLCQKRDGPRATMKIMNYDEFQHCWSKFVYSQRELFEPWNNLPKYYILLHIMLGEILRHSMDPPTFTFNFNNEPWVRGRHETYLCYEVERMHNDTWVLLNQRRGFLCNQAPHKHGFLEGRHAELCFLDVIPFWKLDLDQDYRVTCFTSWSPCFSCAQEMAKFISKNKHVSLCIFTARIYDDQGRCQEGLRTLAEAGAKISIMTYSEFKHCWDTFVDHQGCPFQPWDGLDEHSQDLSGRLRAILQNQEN
PHOSPHO1 inh: PubChem AID 1565; Phosphoethanolamine/phosphocholine phosphatase (Homo sapiens), Q8TCT1; recombinant PHOSPHO1, absorbance phosphatase assay; inhibition, % at 13.3 µM; hit rate 1.1% among 290,000; in the data active = inhibition above about 60%
Wnt bcat act: Wnt/beta-catenin pathway activators, primary screen, cell-based, plate reader, single point. Wnt/beta-catenin reporter cell assay, activator. activation, % at 9.35 µM. hit rate 1.2% among 300,000; in the data active = activation above about 30%, passing the limit was not always enough; inconclusive = no clear call, values can overlap the other calls
A3A deaminase: APOBEC3A ssDNA deaminase inhibitors, primary screen, selectivity assay for APOBEC3G inhibitor project, biochemical, FAM/TAMRA oligo cleavage fluorescence | AID 493011, 2011 | inhibition, % at 20 µM | DNA dC->dU-editing enzyme APOBEC-3A (Homo sapiens), P31941 | recombinant A3A, FAM/TAMRA ssDNA deamination fluorescence | hit rate 0.41% among 330,000;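 active = at least 40% inhibition at 20 µM here, with at most 30% in a related deaminase screen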
Target sequence (P31941 whole entry, looked up): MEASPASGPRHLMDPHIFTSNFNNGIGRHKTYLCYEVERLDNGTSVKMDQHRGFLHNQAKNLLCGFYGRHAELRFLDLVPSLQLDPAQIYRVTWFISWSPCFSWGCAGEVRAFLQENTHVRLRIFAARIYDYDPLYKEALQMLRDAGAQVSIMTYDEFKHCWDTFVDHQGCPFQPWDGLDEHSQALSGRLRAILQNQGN
esBAF inh: Bmi1 luciferase reporter increase in mESCs, primary screen, esBAF inhibitor project, mouse ES cells, Bmi1 luciferase knock-in, single point. hit rate 2% among 350,000. reporter increase, % at 12.5 µM. 24 h; 100% = twice the neutral-well signal; in the data active = activation above about 40%; inconclusive = no clear call, values can overlap the other calls;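 note: a rise in the Bmi1 reporter signal indicates esBAF inhibition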
MITF act: activators of MITF-driven TRPM1 promoter reporter, primary screen, cell-based, SK-MEL-5, luciferase, single point; SK-MEL-5 TRPM1-promoter luciferase, 24 h; % of positive control, neutral wells = 0; activation, % at 12.5 µM; hit rate 0.75% among 300,000;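 active = mean activation of at least 80% with every replicate also reaching 80%; inconclusive = mean reaches 80% but some replicate falls short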
APOBEC3G confirm: APOBEC3G deaminase inhibitor retest, confirmation, biochemical, fluorescence, single-stranded DNA substrate, single concentration. recombinant A3G ssDNA deaminase, UDG/FAM-TAMRA fluorescence. hit rate 72% among 890. inhibition, % at 20 µM. shares compounds with APOBEC3G inh;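 active = inhibition reaching a set limit in any replicate at 20 µM, the limit being 80% of the first screen's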
UDG A3G counter: E. coli UDG inhibitors, confirmation, counter-screen for APOBEC3G inhibitor project, biochemical, single concentration, fluorescence, FAM/TAMRA oligo; shares compounds with APOBEC3G inh; UDG counterscreen; inhibition, % at 20 µM; 710 tested, under 10 active; AID 504715, 2011;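 active = compounds giving 40% or more inhibition at 20 µM in any one of the three replicates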;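 note: inhibitors lower the FAM signal released by uracil excision and alkaline cleavage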
esBAF Ring1 qPCR: Ring1 mRNA increase in mouse ESCs, confirmation, esBAF inhibitor project, cell-based, mouse ESC, RT-qPCR, cherry-pick; 550 tested, under 10 active; fold change at 33 µM; shares compounds with esBAF inh; mouse ESC E14, Ring1 mRNA RT-qPCR fold change;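 active = Ring1 gene expression raised more than 2-fold over untreated cells in both replicates at either tested dose; inconclusive = only one replicate above 2-fold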;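 note: Ring1 transcript normalised to actin housekeeping signal by TaqMan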
esBAF Fgf4 qPCR: Fgf4 mRNA decrease in mouse ESCs, confirmation, esBAF inhibitor project, cell-based, mouse ESC, RT-qPCR, cherry-pick | shares compounds with esBAF inh | mouse ESC E14, Fgf4 mRNA qPCR fold change; active compounds read low | Fgf4 expression fold change at 33 µM | hit rate 4% among 550 | AID 743177, 2013;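 active = Fgf4 expression under 0.8 fold of control in both repeat measurements at one or both tested doses; inconclusive = under 0.8 fold in just a single repeat measurement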;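 note: Fgf4 transcript normalised to actin in duplex TaqMan qPCR; cells exposed to compound for 24 h before lysis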
esBAF Bmi1 qPCR: esBAF inhibition via Bmi1 de-repression, confirmation, cell-based, RT-qPCR, mouse ESC, single point, cherry-pick | AID 743180, 2013 | fold change at 33 µM | 550 tested, under 10 active | mouse ESE14 ES cells, Bmi1 mRNA qPCR fold; active compounds read high | shares compounds with esBAF inh;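 active = Bmi1 expression fold change above 6 at either tested concentration, seen in replicate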;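 note: higher fold means more Bmi1 de-repression and stronger esBAF inhibition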
A549 cytotox: A549 cell cytotoxicity, cytotoxicity control, plate reader, single point, cherry-pick | AID 743188, 2013 | 550 tested, under 10 active | shares compounds with esBAF inh | cell viability change % (negative = cytotoxic), % at 25 µM, hits read low; call rule not given here
HepG2 cytotox SP: HepG2 cell cytotoxicity, cytotoxicity control, plate reader, single point, cherry-pick; hit rate 4% among 550; active compounds read low; AID 743189, 2013; activity change, negative = inhibition, % at 25 µM; shares compounds with esBAF inh; in the data active = activity change below about -50%
HEK293 tox SP: HEK293 cell cytotoxicity, cytotoxicity control, plate reader, single point, cherry-pick; activity change, negative = inhibition, % at 25 µM, hits read low; hit rate 3% among 550; AID 743190, 2013; shares compounds with esBAF inh; in the data active = activity change below about -38%, passing the limit was not always enough
Numbers stand for hits; n = inactive; u = inconclusive; x = not tested or not shown. Hits are enriched below; roughly 3.6% of the tested compounds scored in any of these assays.

SMILES	APOBEC3G inh	PHOSPHO1 inh	Wnt bcat act	A3A deaminase	esBAF inh	MITF act	APOBEC3G confirm	others
CCC12CN3CC(CC)(CN(C1)C3c1cccnc1)C2=O (centres undefined)	n	n	x	n	n	n	x
COc1ccc(-c2ccc3n2Cc2cnnn2-c2ccccc2-3)cc1	x	x	n	x	82	n	x	esBAF Ring1 qPCR=n;esBAF Fgf4 qPCR=n;esBAF Bmi1 qPCR=n;A549 cytotox=n;HepG2 cytotox SP=n;HEK293 tox SP=n
COC(=O)[C@@H]1[C@@H](CO)[C@@H]2Cn3c(ccc(-c4ccccc4)c3=O)[C@H]1N2C(=O)c1ccccc1F	x	x	x	x	n	x	x
O=c1[nH]c(=S)n(C2CC2)c(O)c1/C=N/Nc1cccc2ccccc12	55	n	x	n	n	n	n
CCC(C)n1c(O)c(/C=N/Nc2ccccc2)c(=O)[nH]c1=S (centres undefined)	49	n	n	n	x	n	n
CC(=O)NN1C(=O)c2ccccc2NC1c1cccnc1 (centres undefined)	54	n	n	n	x	n	n
Cn1c(NN=O)nc2ccccc21	59	n	n	n	n	n	28	UDG A3G counter=n
O=C(O)[C@@H]1[C@@H](CO)[C@@H]2Cn3c(ccc(-c4ccncc4)c3=O)[C@H]1N2C(=O)C1CCC1	x	x	x	x	n	x	x
c1ccc(Nc2ccc3ccccc3c2)cc1	x	x	n	x	74	95	x	esBAF Ring1 qPCR=n;esBAF Fgf4 qPCR=u;esBAF Bmi1 qPCR=n;A549 cytotox=n;HepG2 cytotox SP=n;HEK293 tox SP=n
c1ccc(CCc2ccc3n2Cc2cnnn2-c2ccccc2-3)cc1	x	x	n	x	n	n	x
O=c1[nH]c(=O)n(CCC2=CCCCC2)c(O)c1/C=N/Nc1ccccc1	n	n	n	n	x	n	x
O=C(O)[C@H]1[C@H](CO)[C@H]2Cn3c(ccc(-c4ccncc4)c3=O)[C@@H]1N2C(=O)C1CC1	x	x	x	x	n	x	x
O=c1[nH]cnc2nc(-c3ccc(N(CCCl)CCCl)cc3)[nH]c12	x	x	n	x	74	n	x	esBAF Ring1 qPCR=n;esBAF Fgf4 qPCR=n;esBAF Bmi1 qPCR=n;A549 cytotox=-54;HepG2 cytotox SP=n;HEK293 tox SP=-37
COC(=O)[C@H]1[C@H](CO)[C@H]2Cn3c(ccc(-c4cccc(F)c4)c3=O)[C@@H]1N2C(=O)CC1CC1	x	x	x	x	n	x	x
O=C(NCCCn1ccnc1)C(Cl)(Cl)Cl	44	n	n	n	x	n	n
O=c1[nH]c(=O)n(CCC2=CCCCC2)c(O)c1/C=N/Nc1cccc2ccccc12	42	n	n	n	x	n	n
NS(=O)(=O)c1ccc(-c2ccc(C=C3C(=O)NC(=O)NC3=O)o2)cc1	n	n	n	n	n	n	x
NS(=O)(=O)c1ccc(-c2ccc(C=C3C(=O)NC(=S)NC3=O)o2)cc1	48	n	n	n	x	x	47
CCCNC(=O)[C@@H]1[C@@H](CO)[C@@H]2Cn3c(cccc3=O)[C@H]1N2CCC	x	x	x	x	n	x	x
COc1ccc(C#Cc2ccc([C@@H]3[C@H]4CN(C(=O)Cc5ccccc5)CCCCN4[C@H]3CO)cc2)cc1	x	x	x	x	n	x	x
